Results reported in PubChem BioAssay (NCI).
The panel holds about 83,000 compounds, 20% with a hit somewhere; the sample as a whole holds those more often.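 Cell lines were cultured in 96-well plates, exposed to a single compound concentration, and assessed for percent growth 48 hours later.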 The source made the active and inactive calls. How the source made its calls: active means growth percent below 10; inactive means the rest.

Key:
Test in all cases: NCI-60 one-dose screen, 48 h (100 = growth as untreated, 0 = no growth, -100 = all killed)
Settings in all cases: 10 µM unless noted
HCT-15 colon = test system: HCT-15 colon
HT29 colon = test system: HT29 colon
SNB-75 CNS = test system: SNB-75 CNS
SNB-19 CNS = test system: SNB-19 CNS
U251 CNS = test system: U251 CNS
PC-3 prostate = test system: PC-3 prostate
UACC-62 melanoma = test system: UACC-62 melanoma
SK-MEL-28 melanoma = test system: SK-MEL-28 melanoma
SK-MEL-2 melanoma = test system: SK-MEL-2 melanoma
EKVX NSCLC = test system: EKVX NSCLC
SN12C renal = test system: SN12C renal
UO-31 renal = test system: UO-31 renal
TK-10 renal = test system: TK-10 renal
ACHN renal = test system: ACHN renal
CAKI-1 renal = test system: CAKI-1 renal
A498 renal = test system: A498 renal
CCRF-CEM leukemia = test system: CCRF-CEM leukemia
MOLT-4 leukemia = test system: MOLT-4 leukemia
LOX IMVI melanoma = test system: LOX IMVI melanoma

Measured: growth

CC(=O)O[C@H]1CC[C@]2(C)[C@H]3CC=C4[C@@H]5[C@H](C)[C@@H](C)CC[C@]5(C(=O)NCCNCCNCCN)CC[C@@]4(C)[C@]3(C)CC[C@H]2C1(C)C
inactive: HCT-15 colon 63.3% | HT29 colon 42.5% | SNB-75 CNS 70.8% | SNB-19 CNS 82.6% | U251 CNS 70.1% | PC-3 prostate 57.7% | UACC-62 melanoma 91.7% | SK-MEL-28 melanoma 90.1% | SK-MEL-2 melanoma 105% | EKVX NSCLC 72.6% | SN12C renal 78.3% | UO-31 renal 63.5% | TK-10 renal 101% | ACHN renal 91.5% | CAKI-1 renal 55.8% | A498 renal 95.4% | CCRF-CEM leukemia 62.1% | MOLT-4 leukemia 49.9%

Cn1c2c(Cl)c(Cl)ccc2c2c(C#N)c[nH]c(=O)c21
inactive: HCT-15 colon 99% | HT29 colon 99.5% | SNB-75 CNS 91.9% | SNB-19 CNS 97.3% | U251 CNS 101% | PC-3 prostate 74.3% | UACC-62 melanoma 93.4% | LOX IMVI melanoma 91.9% | SK-MEL-28 melanoma 114% | SK-MEL-2 melanoma 97.3% | EKVX NSCLC 98.9% | SN12C renal 95.9% | UO-31 renal 89.9% | TK-10 renal 119% | ACHN renal 93.4% | CAKI-1 renal 71.1% | A498 renal 89.5% | CCRF-CEM leukemia 39.2% | MOLT-4 leukemia 95.7%

O=C(Nc1ccc(/C=C2\SC(=O)N(Cc3ccc(OC(F)(F)F)cc3)C2=O)cc1)c1ccc(Cl)c([N+](=O)[O-])c1
active: U251 CNS -18.8% | PC-3 prostate 9.15%
inactive: HCT-15 colon 72.5% | HT29 colon 11.3% | SNB-75 CNS 85.5% | SNB-19 CNS 36.8% | UACC-62 melanoma 94.4% | LOX IMVI melanoma 73.1% | SK-MEL-28 melanoma 95.5% | SK-MEL-2 melanoma 92.6% | EKVX NSCLC 91.1% | SN12C renal 81.6% | UO-31 renal 67.9% | TK-10 renal 98.5% | ACHN renal 89.3% | CAKI-1 renal 85.7% | A498 renal 82.2% | CCRF-CEM leukemia 77% | MOLT-4 leukemia 78.4%

CC1(C)C(=O)CC[C@]2(C)[C@H]3C(=O)C=C4[C@@H]5C[C@@](C)(C(=O)NCCNCCN)CC[C@]5(C)CC[C@@]4(C)[C@]3(C)CC[C@@H]12
inactive: HCT-15 colon 99.4% | HT29 colon 98% | SNB-19 CNS 98.4% | U251 CNS 88.3% | PC-3 prostate 90.4% | UACC-62 melanoma 98.1% | SK-MEL-28 melanoma 104% | SK-MEL-2 melanoma 121% | EKVX NSCLC 105% | SN12C renal 86% | UO-31 renal 76.8% | TK-10 renal 147% | ACHN renal 104% | CAKI-1 renal 92.5% | A498 renal 101% | CCRF-CEM leukemia 75.9% | MOLT-4 leukemia 82.5%
active: SNB-75 CNS -29.7%

O=C1c2cc3c(cc2-c2c1c1ccc(F)cc1c(=O)n2CCCN1CCOCC1)OCO3
inactive: HCT-15 colon 72.5% | HT29 colon 42% | SNB-75 CNS 53.9% | SNB-19 CNS 39.1% | U251 CNS 14.2% | PC-3 prostate 60% | UACC-62 melanoma 13.3% | SK-MEL-28 melanoma 80.1% | SK-MEL-2 melanoma 82.1% | EKVX NSCLC 82.4% | SN12C renal 33.2% | UO-31 renal 35.9% | TK-10 renal 106% | CAKI-1 renal 17.2% | A498 renal 59% | CCRF-CEM leukemia 19.6%
active: LOX IMVI melanoma 8.74% | ACHN renal 4.58% | MOLT-4 leukemia 3.65%

COc1cc(/C=C/c2cc(/C=C/c3ccc(O)c(OC)c3)n(-c3ccc(Cl)cc3)c(=O)n2)ccc1O
inactive: HCT-15 colon 85.4% | SNB-75 CNS 69.7% | SNB-19 CNS 91% | U251 CNS 75.5% | PC-3 prostate 77.3% | UACC-62 melanoma 80.6% | LOX IMVI melanoma 61.6% | SK-MEL-28 melanoma 81.6% | SK-MEL-2 melanoma 92.6% | EKVX NSCLC 78.1% | SN12C renal 80.8% | UO-31 renal 64.9% | TK-10 renal 118% | ACHN renal 83.1% | CAKI-1 renal 92.9% | A498 renal 102% | CCRF-CEM leukemia 44.2% | MOLT-4 leukemia 43%
active: HT29 colon -5.09%

CCN1CCN(C(=O)[C@]23CC[C@@H](C)[C@H](C)[C@H]2C2=CC[C@@H]4[C@@]5(C)C/C(=C/c6cccc(OC)c6OC)C(=O)C(C)(C)[C@@H]5CC[C@@]4(C)[C@]2(C)CC3)CC1
inactive: HCT-15 colon 19.2% | HT29 colon 21.5% | SNB-75 CNS 35.6% | SNB-19 CNS 53.1% | U251 CNS 38.4% | PC-3 prostate 18.8% | UACC-62 melanoma 57.4% | SK-MEL-28 melanoma 58.7% | SK-MEL-2 melanoma 84.6% | EKVX NSCLC 27.7% | SN12C renal 43.2% | UO-31 renal 30.3% | TK-10 renal 95.9% | ACHN renal 41.9% | CAKI-1 renal 31.4% | A498 renal 77.7% | CCRF-CEM leukemia 30.2% | MOLT-4 leukemia 10.1%

Nc1c(Cl)cc(N=Nc2ccccc2)cc1Cl
inactive: HCT-15 colon 93% | HT29 colon 100% | SNB-75 CNS 74% | SNB-19 CNS 100% | U251 CNS 94.5% | PC-3 prostate 96.2% | UACC-62 melanoma 57.5% | SK-MEL-28 melanoma 106% | SK-MEL-2 melanoma 61.3% | EKVX NSCLC 69% | SN12C renal 95.4% | UO-31 renal 62.2% | TK-10 renal 12.8% | ACHN renal 97.4% | CAKI-1 renal 89.9% | A498 renal 73.6% | MOLT-4 leukemia 90.3%
